SARS PLP yeast: blocks SARS-CoV papain-like protease in a yeast assay; 330,000 compounds, 0.19% hits; Potency, µM (top dose mostly 32.9 µM), for the others: at the highest dose activity, positive = growth rescue, most hits filed as activators; S. cerevisiae expressing SARS-CoV PLpro, growth rescue; also: potency is read from the fitted curve at half-maximal effect; 0% is about no effect; nearly all actives have a fitted effect of over 55% in size
Shiga inhibitor: inhibitors of Shiga toxin in Vero cells | Vero cells, Shiga toxin protein synthesis inhibition reporter | inhibition, % at 38.7 µM | 290,000 compounds, 9.2% hits; in the data active = inhibition mostly above about 28%, no sharp cut-off; inactive = mostly below about 43%; also: 0% is about no effect
NS1 inh: influenza NS1 inhibition; Potency, µM (highest dose often 46.1 µM), inactives show top-dose activity, positive = more growth; 270,000 compounds, 0.4% hits; AID 2326; also: potency is read from the fitted curve at half-maximal effect; actives are rising curves; nearly all actives have a fitted effect of over 50% in size
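Recovery from NS1-induced slow growth read by OD600 in budding yeast switched to galactose assay medium (pH 6.0, -URA) at 1:100 dilution. Compound 23 nl per well; the matching strain lacking NS1 serves as control.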
Cycloheximide cs: affects cycloheximide protein synthesis inhibition readout, counter-screen; cell reporter, cycloheximide protein synthesis inhibition counterscreen; max response, %; 300,000 compounds, 12% hits; AID 2314; in the data active = max response mostly above about 13%, no sharp cut-off; inactive = mostly below about 14%; also: read at 38.3 µM for the half of the compounds with a filed dose; 0% is about no effect
Starred values were filed as active, the others as inactive; ? = inconclusive; / = no result given; + = active, no number. Shown are actives, neighbours in structure and some others; about 12% of the full set was active somewhere. Unless noted, calls follow the shape of the full dose curve.

SMILES	SARS PLP yeast	Shiga inhibitor	NS1 inh	Cycloheximide cs
Cc1cc(C(=O)CN2C(=O)NC3(CCCC3)C2=O)c(C)n1-c1ccc2c(c1)OCO2	-18%	-3	6%	1
Cc1ccc(NC(=O)CC2SCCNC2=O)cc1Cl (stereo not given)	0%	48*	2%	23*
COc1ccc(-c2noc(CCC(=O)NCCc3ccccc3)n2)cc1	-3%	45	-7%	25*
Cc1ccsc1C(=O)OCC(=O)NCCNC(=O)COC(=O)c1sccc1C	-7%	/	/	/
O=C(CN(c1ccccc1F)S(=O)(=O)c1ccccc1)Nc1ccc2c(c1)OCCO2	3%	120*	17%	48*
Oc1ccc(Cl)cc1/C=C/c1ccc2cccc(O)c2n1	-6%	61*	-77%	29*
Cc1cccc(NC(=O)c2ccc3c(c2)OCCO3)c1C	2%	109*	3%	47*
CCOC(=O)c1ccccc1NC(=O)/C=C/C(=O)O	?	1	-1%	4
C/C(N)=C(/C#N)C(=O)CSc1nnnn1-c1ccc(C)cc1	0%	50	-7%	36*
Cc1nn(CC(=O)NCCc2cccs2)c(=O)c2cc3ccccc3n12	-7%	-4	8%	-1
CN(CCc1ccccn1)C(=S)Nc1ccc(Cl)cc1Cl	0%	17	/	25
Cc1nc(NCCc2ccccc2)sc1C(=O)O	-2%	41*	-2%	21
Cc1ccccc1OCC(=O)Nc1ccc2[nH]ncc2c1	-4%	16	-26%	15*
Cc1ccc(N/N=C(\C#N)C(=O)c2ccsc2)cc1	-3%	55	-64%	21*
COc1ccc(C(=O)Nc2ccc(Cl)c(Cl)c2)c(OC)n1	4%	45*	-3%	21*
COc1ccc(-c2csc(NC(=O)c3ccccc3OC)c2C(=O)O)cc1OC	3%	/	10%	1
COc1ccc(-c2nc(=S)[nH][nH]2)cc1	4%	108*	12%	13*
CCCCN(CC)C(=O)C1CCC(CNS(=O)(=O)c2cccc3nsnc23)CC1 (stereo not given)	3%	-3	5%	-10
O=C(COC(=O)C1CC1)Nc1ccc2c(c1)OCO2	0%	52	/	36*
OCC[C@@H]1C[C@H](O)[C@@H](O)[C@@]2(OCCc3ccccc32)O1	-9%	-3	-5%	-2
Cc1cc(-c2n[nH]c(=S)n2/N=C/c2cccc(O)c2)n[nH]1	1%	-2	-1%	1
COc1cccc(C2=Nn3c(nnc3-c3ccccc3C)SC2)c1	/	-8	/	-1
CC(=O)c1sc(Nc2nc3cc4c(cc3s2)OCO4)nc1C	0%	74*	10%	27
CCNS(=O)(=O)c1ccc(NC(=O)c2ccc(Cn3cc([N+](=O)[O-])cn3)o2)cc1	0%	23	/	5
CCOC(=O)CSc1nnc(NC(=O)c2ccc3c(c2)OCO3)s1	-5%	26	12%	-3
SMILES	SARS PLP yeast	Shiga inhibitor	NS1 inh	Cycloheximide cs
Cc1c(C(=O)N2CCC(N3CCSCC3)CC2)oc2c(F)cccc12	2%	33	-3%	23*
CC(C)(C)SCCNC(=O)/C=C/c1ccc(F)cc1	7%	115*	-13%	51*
Brc1c(-c2ccccc2)nc2n1Cc1ccccc1-2	0%	141*	-54%	52*
O=C(c1ccc2ncsc2c1)N1CCN(c2ccccc2Cl)CC1	0%	105*	/	20*
O=C(NC1CC1)C(=O)c1c[nH]c2ccccc12	0%	100*	-6%	19*
Cc1c(C(=O)OCC(=O)c2ccc3c(c2)OCCO3)oc2ccccc12	-4%	59*	-5%	36*
CSc1ccccc1OCc1cc(C(=O)N(C)Cc2nonc2C)no1	-1%	189*	-22%	59*
O=C(COC(=O)CNC(=O)c1cccc([N+](=O)[O-])c1)Nc1ccccc1OC(F)F	7%	-11	2%	0
CCc1nc(SCc2ccc(C(=O)OC)o2)n[nH]1	0%	8	13%	6
COc1ccc(OCCCC(=O)N2CCCc3ccccc32)cc1	-8%	-7	-34%	6
COc1ccccc1OCCSc1nc2ccccc2c(=O)[nH]1	0%	48*	?	14*
Cc1ccc(C(c2nnnn2CCc2ccccc2)N2CCC(C)CC2)cc1 (stereo not given)	-47%	21	-32%	15*
COc1c(OC(C)=O)ccc(/C=C/c2ccc3cccc(OCc4ccccc4)c3n2)c1[N+](=O)[O-]	14%	53*	20%	35*
CSc1ccccc1OCc1cc(C(=O)N2CCN3CCCC3C2)no1 (stereo not given)	1%	27	-1%	15*
COCCCC1CCN(Cc2nc(Cc3ccccc3Cl)no2)CC1	-1%	-10	-3%	-2
O=S(=O)(/N=C(/Nc1ccccn1)c1ccc(Cl)cc1)c1ccc(Cl)cc1	-22%	20	-5%	49*
CC(C)C(C)NC(=O)CN1C(=O)NC2(CCc3ccccc32)C1=O (stereo not given)	1%	21	2%	-5
O=C(NC1CCCCC1)c1cc(-c2ccco2)on1	-4%	143*	-7%	36*
Cc1ccc(/C=N/Nc2ccccn2)s1	-1%	102*	0%	40*
CSc1ccc(-c2nc(CSCC(=O)N3CCOCC3)c(C)o2)cc1	-1%	108*	-16%	27*
COCCCNCCCCOc1ccc(OCc2ccccc2)cc1	0%	97*	-1%	30*
COc1ccc(OC)c(NC(=O)CSc2nnnn2C2CCCC2)c1	0%	2	0%	5
Oc1ccc2ccccc2c1/C=N/c1nc2c(s1)CCCC2	2%	5	-1%	14*
Cc1cc(C)c(C)c(OCc2nc(-c3cccnc3)no2)c1	-5%	2	19%	-2
CCOC(=O)C1(Cc2ccccc2C)CCCN(C(=O)c2ccnn2C)C1 (stereo not given)	0%	9	-6%	9
SMILES	SARS PLP yeast	Shiga inhibitor	NS1 inh	Cycloheximide cs
O=S(=O)(c1ccc2ncn(O)c2c1)N1CCOCC1	1%	10	/	1
CC[C@]12c3[nH]c4ccc(Cl)cc4c3CCN1C(=O)[C@@H](CC(=O)NC/C=C(\C)CCC=C(C)C)C[C@@H]2C(=O)N1CCN(C(=O)C2CC2)CC1	-6%	/	/	/
O=C(c1ccc2ccccc2c1)C1CCCN(S(=O)(=O)c2cccnc2)C1 (stereo not given)	-2%	3	1%	-2
C/C(=N\NC(=S)Nc1ccc(C)cc1)c1cccc(N)c1	11%	54*	6%	17
CCn1c(=O)cc(SCC(=O)N2CCN(c3ccccc3F)CC2)c2ccccc21	-6%	11	-47%	-1
COc1ccc2oc(=O)c(C(=O)Nc3ccccc3C)cc2c1	2%	/	-2%	34*
COc1ccccc1NC1=Nc2cccc3cccc1c23	0%	20	-5%	14*
C=CCn1c(COc2ccc3c(c2)CCCC3)nnc1SCC(=O)Nc1cccc(SC)c1	-7%	58*	-8%	47*
Cc1cccc(N(C)S(=O)(=O)c2ccc3c(c2)C(C)(C)C(=O)N3C)c1	1%	-1	15%	-3
